From PubChem BioAssay (EPA / NIEHS)
Where “and” joins values, the source holds several entries; their conditions need not be identical. Equal values may be shown once. Records with an inconclusive call do not appear. A structure can be active in one record and inactive in another. Calls of active or inactive are those of the source. Rule for the calls, unless noted: active = hit-call score of the fitted dose curve at least 0.9, where 1 is the maximum; inconclusive = response in the unintended direction; inactive = score below 0.9.

Experiments:
[1] = target: Retinoic acid receptor RXR-alpha (Homo sapiens) (UniProt P19793); test: ATG_RXRa_TRANS: Attagene TRANS-FACTORIAL HepG2 Assay for human Retinoid X Receptor alpha (RXRa) (AID 2283012)
Sequence of Retinoic acid receptor RXR-alpha (Homo sapiens) (P19793 whole entry, looked up, the tested form may be a part): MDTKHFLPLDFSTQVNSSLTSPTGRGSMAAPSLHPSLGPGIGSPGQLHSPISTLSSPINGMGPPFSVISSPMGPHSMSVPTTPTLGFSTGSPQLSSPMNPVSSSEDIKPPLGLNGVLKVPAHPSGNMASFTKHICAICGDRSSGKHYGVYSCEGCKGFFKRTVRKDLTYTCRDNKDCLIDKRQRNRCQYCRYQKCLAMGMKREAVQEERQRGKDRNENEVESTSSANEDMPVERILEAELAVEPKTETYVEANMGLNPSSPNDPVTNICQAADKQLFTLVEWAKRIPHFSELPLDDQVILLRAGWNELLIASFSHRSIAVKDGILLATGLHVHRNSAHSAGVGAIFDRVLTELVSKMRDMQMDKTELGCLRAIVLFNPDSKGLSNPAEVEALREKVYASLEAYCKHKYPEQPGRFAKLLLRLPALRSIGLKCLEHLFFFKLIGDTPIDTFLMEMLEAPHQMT
Method in brief: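 Cells (HepG2) carried transiently transfected GAL4-responsive reporter units. Following a 24 h chemical incubation, reporter mRNA induction was read via RT-PCR fragment analysis; DMSO served as negative control and baseline.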

[2] = target: human Retinoid X Receptor beta (RXRb), RXRB (gene 6257) (UniProt P28702); test: ATG_RXRb_TRANS: Attagene TRANS-FACTORIAL HepG2 Assay for human Retinoid X Receptor beta (RXRb) (AID 2283013)
Sequence of human Retinoid X Receptor beta (RXRb), RXRB (gene 6257) (P28702 whole entry, looked up): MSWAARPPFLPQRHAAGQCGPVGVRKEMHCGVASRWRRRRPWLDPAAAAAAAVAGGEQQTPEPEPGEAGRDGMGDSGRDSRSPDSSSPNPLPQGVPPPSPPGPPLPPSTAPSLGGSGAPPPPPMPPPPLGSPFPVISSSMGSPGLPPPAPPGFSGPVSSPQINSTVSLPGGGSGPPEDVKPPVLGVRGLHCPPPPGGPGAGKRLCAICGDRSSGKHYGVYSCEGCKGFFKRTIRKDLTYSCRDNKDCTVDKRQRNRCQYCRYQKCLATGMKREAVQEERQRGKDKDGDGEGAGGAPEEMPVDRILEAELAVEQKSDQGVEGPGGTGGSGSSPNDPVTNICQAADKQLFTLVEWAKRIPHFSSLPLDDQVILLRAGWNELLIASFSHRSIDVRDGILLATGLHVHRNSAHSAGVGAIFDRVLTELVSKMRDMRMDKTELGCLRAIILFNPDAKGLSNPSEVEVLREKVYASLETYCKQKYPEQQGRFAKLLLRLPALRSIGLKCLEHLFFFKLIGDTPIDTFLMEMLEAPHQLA
Method in brief: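 Multiplexed TRANS reporter assay in HepG2; 24 h dosing; reporter mRNA by RT-PCR/CE fluorescence; gain-of-signal relative to DMSO.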

[3] = target: human Thyroid Receptor alpha (THRa1), THRA (gene 7067) (UniProt P10827); test: ATG_THRa1_TRANS: Attagene TRANS-FACTORIAL HepG2 Assay for human Thyroid Receptor alpha (THRa1) (AID 2283014)
Sequence of human Thyroid Receptor alpha (THRa1), THRA (gene 7067) (P10827 whole entry, looked up, the tested form may be a part): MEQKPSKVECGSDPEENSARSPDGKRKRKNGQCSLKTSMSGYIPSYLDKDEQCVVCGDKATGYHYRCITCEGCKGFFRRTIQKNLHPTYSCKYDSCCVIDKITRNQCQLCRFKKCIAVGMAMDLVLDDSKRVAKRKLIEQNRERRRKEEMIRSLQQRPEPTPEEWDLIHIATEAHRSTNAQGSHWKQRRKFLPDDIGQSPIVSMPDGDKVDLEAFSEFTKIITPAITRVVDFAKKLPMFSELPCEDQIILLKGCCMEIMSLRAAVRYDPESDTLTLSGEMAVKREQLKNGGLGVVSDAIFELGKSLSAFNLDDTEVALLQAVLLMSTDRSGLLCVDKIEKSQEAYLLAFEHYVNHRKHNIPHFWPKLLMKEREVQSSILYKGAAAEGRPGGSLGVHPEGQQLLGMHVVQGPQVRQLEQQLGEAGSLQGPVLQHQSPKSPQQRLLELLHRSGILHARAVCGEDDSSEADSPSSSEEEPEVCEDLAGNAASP
Method in brief: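 Reporter transcript induction, read by capillary electrophoresis of 6-FAM-labelled RT-PCR products, reflects activity of a transfected THRa1-Gal4 fusion in HepG2 liver cells. Cells were dosed for 24 h; activity was fitted in the positive direction against DMSO.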

[4] = read-out: E-selectin (Homo sapiens) (UniProt P16581); test: BSK_3C_Eselectin: BioMAP Diversity Plus: 3C Assay for Eselectin Biomarker Activity (AID 2283015; active = hit-call score of the fitted dose curve at least 0.9, where 1 is the maximum; inactive = score below 0.9); conditions: primary human endothelial cells (HUVEC); actives raise or lower the signal
Method in brief: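 ELISA read-out of E-selectin on endothelial monolayers after 24 h chemical treatment. Human umbilical vein primary cells served as the system, with DMSO defining baseline activity for bidirectional fitting.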

[5] = read-out: Interleukin-1 alpha (IL1a), IL1A (gene 3552); test: BSK_BE3C_IL1a: BioMAP Diversity Plus: BE3C Assay for Interleukin-1 alpha (IL1a) Biomarker Activity (AID 2283016; active = hit-call score of the fitted dose curve at least 0.9, where 1 is the maximum; inactive = score below 0.9); conditions: primary human bronchial epithelial cells; actives raise or lower the signal
Method in brief: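 Cultures of primary human bronchial epithelial cells receive test chemical. After 24 h, IL-1a is quantified by ELISA, while parallel wells are fixed in TCA and SRB-stained for total protein. Changes in either direction are fitted relative to DMSO.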

[6] = read-out: Monocyte Chemoattractant Protein-1 (MCP1), CCL2 (gene 6347); test: BSK_3C_MCP1: BioMAP Diversity Plus: 3C Assay for Monocyte Chemoattractant Protein-1 (MCP1) Biomarker Activity (AID 2283017; active = hit-call score of the fitted dose curve at least 0.9, where 1 is the maximum; inactive = score below 0.9); conditions: primary human endothelial cells (HUVEC); actives raise or lower the signal
Method in brief: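 ELISA read-out of MCP-1 from human umbilical vein endothelial cell cultures harvested 24 h post-dosing. Gain or loss of signal was fitted relative to DMSO.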

[7] = read-out: Monocyte Chemoattractant Protein-1 (MCP1), CCL2 (gene 6347); test: BSK_4H_MCP1: BioMAP Diversity Plus: 4H Assay for Monocyte Chemoattractant Protein-1 (MCP1) Biomarker Activity (AID 2283018; active = hit-call score of the fitted dose curve at least 0.9, where 1 is the maximum; inactive = score below 0.9); conditions: primary human endothelial cells (HUVEC); actives raise or lower the signal
Method in brief: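 Readout: MCP-1 ELISA on compound-treated HUVEC, sampled 24 h post-dosing. Baseline and negative control DMSO; bidirectional fit. Overt toxicity checked alongside by sulforhodamine B protein staining at time of biomarker measurement.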

[8] = read-out: Human Leukocyte Antigen - DR isotype (HLADR), HLA-DRA (gene 3122); test: BSK_3C_HLADR: BioMAP Diversity Plus: 3C Assay for Human Leukocyte Antigen - DR isotype (HLADR) Biomarker Activity (AID 2283019; active = hit-call score of the fitted dose curve at least 0.9, where 1 is the maximum; inactive = score below 0.9); conditions: primary human endothelial cells (HUVEC); actives raise or lower the signal
Method in brief: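 ELISA readout of surface HLA-DR on human umbilical vein endothelium, taken 24 h after chemical treatment. Gain- and loss-of-signal were both fitted relative to DMSO.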

[9] = read-out: Interleukin-8 (IL8), CXCL8 (gene 3576); test: BSK_3C_IL8: BioMAP Diversity Plus: 3C Assay for Interleukin-8 (IL8) Biomarker Activity (AID 2283020; active = hit-call score of the fitted dose curve at least 0.9, where 1 is the maximum; inactive = score below 0.9); conditions: primary human endothelial cells (HUVEC); actives raise or lower the signal
Method in brief: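 Human vascular endothelial cells (umbilical vein) in the 3C system; IL-8 level detected by ELISA at 24 h post-dose, with DMSO as baseline.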

[10] = target: human RAR-related Orphan Receptor beta (RORb), RORB (gene 6096) (UniProt Q92753); test: ATG_RORb_TRANS: Attagene TRANS-FACTORIAL HepG2 Assay for human RAR-related Orphan Receptor beta (RORb) (AID 2283010)
Sequence of human RAR-related Orphan Receptor beta (RORb), RORB (gene 6096) (Q92753 whole entry, looked up, the tested form may be a part): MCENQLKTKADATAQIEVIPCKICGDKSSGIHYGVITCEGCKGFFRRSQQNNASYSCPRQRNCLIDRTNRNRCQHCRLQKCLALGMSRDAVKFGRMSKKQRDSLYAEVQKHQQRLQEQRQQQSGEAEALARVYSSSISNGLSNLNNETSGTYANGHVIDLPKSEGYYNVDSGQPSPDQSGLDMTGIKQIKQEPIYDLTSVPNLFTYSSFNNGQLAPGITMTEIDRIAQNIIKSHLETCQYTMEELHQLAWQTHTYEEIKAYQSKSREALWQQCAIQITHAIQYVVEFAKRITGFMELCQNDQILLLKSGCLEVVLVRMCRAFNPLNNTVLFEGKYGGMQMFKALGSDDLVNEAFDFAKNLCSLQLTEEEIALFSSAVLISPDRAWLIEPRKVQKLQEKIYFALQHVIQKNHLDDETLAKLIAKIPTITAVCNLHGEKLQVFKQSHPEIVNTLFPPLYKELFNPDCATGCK
Method in brief: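 In this TRANS-format test, human HepG2 cells express chimeric NR-Gal4 fusion proteins driving GAL4-UAS reporters. After 24 h dosing, reporter transcripts are measured by fluorescent RT-PCR/capillary electrophoresis, with DMSO as negative control.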

Measured: AC50

Sequence of E-selectin (Homo sapiens) (P16581 whole entry, looked up): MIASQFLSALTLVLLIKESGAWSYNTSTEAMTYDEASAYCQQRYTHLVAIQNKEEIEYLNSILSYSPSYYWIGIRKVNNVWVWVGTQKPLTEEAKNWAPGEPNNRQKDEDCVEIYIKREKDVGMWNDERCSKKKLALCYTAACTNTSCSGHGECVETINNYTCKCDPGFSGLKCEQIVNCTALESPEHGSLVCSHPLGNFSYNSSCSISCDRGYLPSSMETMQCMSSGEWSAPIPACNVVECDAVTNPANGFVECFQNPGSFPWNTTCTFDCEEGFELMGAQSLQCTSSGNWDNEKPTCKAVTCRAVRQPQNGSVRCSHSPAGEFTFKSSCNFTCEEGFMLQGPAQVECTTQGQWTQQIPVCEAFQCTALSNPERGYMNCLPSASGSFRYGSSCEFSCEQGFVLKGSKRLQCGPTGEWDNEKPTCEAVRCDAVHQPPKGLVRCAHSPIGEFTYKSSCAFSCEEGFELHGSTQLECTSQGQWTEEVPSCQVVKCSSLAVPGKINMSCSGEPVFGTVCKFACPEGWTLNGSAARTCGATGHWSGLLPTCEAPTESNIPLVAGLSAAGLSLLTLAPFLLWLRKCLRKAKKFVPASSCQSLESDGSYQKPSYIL

OC1CCC(C2CCCCC2)CC1 (centres undefined)
inactive: [1] | [2] | [3] | [4] | [5] | [6] | [7] | [8] | [9]

CCOC(=O)CC(O)(CC(=O)OCC)C(=O)OCC
inactive: [10] | [1] | [4] | [6] | [7] | [9]

CC(C)(C)CC(C)(C)c1ccc(O)c(-n2nc3ccccc3n2)c1
inactive: [10] | [2] | [3] | [4] | [6] | [7] | [9]

CCC(C)(C)C1CCC(O)CC1 (centres undefined)
inactive: [10] | [1] | [3] | [4] | [5] | [6] | [7] | [9]
active: [2] 58.7 µM [middle of 4 runs]

CC(C)(C)c1ccc(O)c(C(C)(C)C)c1
inactive: [10]
active: [1] 7.27 µM | [2] 3.2 µM | [3] 11.1 µM | [4] 10.3 µM | [5] 33.7 µM | [6] 11.7 µM | [7] 10 µM | [8] 8.06 µM | [9] 12.9 µM

ClC1=C(Cl)C(Cl)(Cl)C(Cl)=C1Cl
active: [2] 17.5 µM | [4] 7.17 µM | [5] 8.21 µM | [6] 7.92 µM | [7] 7.06 µM | [8] 4.6 µM | [9] 9.46 µM
inactive: [1] | [2] | [3]

CCCCC(CC)COC(=O)CCCCC(=O)OCC(CC)CCCC (centres undefined)
active: [2] 49.1 µM
inactive: [10] | [1] | [4] | [6] | [7] | [9]

N#C[C@@H]1CC(F)(F)CN1C(=O)CNC1CC2CCC(C1)N2c1ncccn1 (some centres undefined)
inactive: [10] | [1] | [2] | [4] | [5] | [7]
active: [6] 4.85 µM | [9] 7.55 µM

O=C(/C=C/c1ccc(O)cc1)CC(=O)/C=C/c1ccc(O)cc1
inactive: [1] | [2] | [3]

OCCC(F)(F)C(F)(F)C(F)(F)C(F)(F)C(F)(F)C(F)(F)F
active: [6] 49.8 µM | [9] 45.7 µM
inactive: [10] | [1] | [2] | [3] | [4] | [6] | [7] | [9]

CC[C@H](c1ccc(O)cc1)[C@@H](CC)c1ccc(O)cc1
inactive: [10] | [1] | [3]
active: [2] 3.79 µM [middle of 4 runs] | [4] 34.8 µM | [5] 24.3 µM | [6] 32.1 µM | [7] 20 µM | [9] 33.6 µM

Cc1ccc(S(=O)(=O)O)c(C)c1
inactive: [10] | [1] | [2]
active: [2] 58.6 µM

CCCCCCCC(=O)O
inactive: [10] | [1] | [2] | [3] | [4] | [6] | [7] | [9]

O=C(OCCOCCOC(=O)c1ccccc1)c1ccccc1
inactive: [10] | [3] | [4] | [6] | [7] | [8] | [9]

C[C@@H]1C[C@H]2[C@@H]3CCC4=CC(=O)C=C[C@]4(C)[C@@]3(F)[C@@H](O)C[C@]2(C)[C@@]1(O)C(=O)COP(=O)(O)O
inactive: [10] | [1] | [2] | [3] | [4] | [6] | [7] | [8] | [9]

O=C1OC2(c3ccccc31)c1cc(Br)c(O)c(Br)c1Oc1c2cc(Br)c(O)c1Br
inactive: [10] | [2] | [3]

CCN(CC)CCNc1ccc(CNC=O)c2sc3ccc(OC)cc3c(=O)c12
inactive: [10] | [3]
active: [1] 1.85 µM | [2] 0.45 µM | [4] 27.3 µM | [6] 19.4 µM | [7] 20 µM | [9] 16.4 µM

O=C(O)c1ccccc1C(c1ccc(O)cc1)c1ccc(O)cc1
inactive: [10] | [1] | [2] | [3] | [4] | [6] | [7] | [9]

CCCCCCCCCCCCCC[N+](C)(C)C
inactive: [10] | [1] | [2] | [3]
active: [3] 26.7 µM | [4] 8.8 µM | [5] 3.83 µM | [6] 2.17 µM | [7] 1.69 µM | [9] 6.77 µM

CCCCC(CC)COC(=O)CCCCC(=O)OCc1ccccc1 (centres undefined)
inactive: [10] | [3] | [4] | [6] | [7] | [9]
active: [2] 80.6 µM

OCCC(F)(F)C(F)(F)C(F)(F)C(F)(F)C(F)(F)C(F)(F)C(F)(F)C(F)(F)F
inactive: [10] | [1] | [2] | [3] | [4] | [6] | [7] | [9]
active: [4] 30 µM | [6] 42.5 µM and 24.3 µM | [7] 43.6 µM | [8] 20 µM and 27.8 µM and 30 µM | [9] 48.2 µM

c1ccc2cc3c(ccc4ccccc43)cc2c1
inactive: [10] | [1] | [2] | [3] | [4] | [6] | [7] | [9]

O=c1c(-c2ccc(O)cc2)coc2cc(O)ccc12
inactive: [10] | [1] | [2] | [3] | [4] | [6] | [9]
active: [7] 13.8 µM | [8] 27.1 µM

CC(O)C(=O)O (centres undefined)
inactive: [10] | [1] | [2] | [3]

CC(C)(C)c1cccc(C(C)(C)C)c1O
inactive: [10] | [3] | [4] | [5] | [6] | [7] | [8] | [9]
active: [1] 68.8 µM | [2] 33.5 µM

Nc1cccc2c(N)cccc12
inactive: [10] | [1] | [2] | [3] | [4] | [5] | [6] | [7] | [9]

COC(=O)CCCCC(=O)OC
inactive: [1] | [2] | [3] | [4] | [5] | [6] | [7] | [8] | [9]

CCCOc1sc(C(=O)N2CCC(c3cc(CN)ccc3F)CC2)c(C)c1Br
active: [4] 11.1 µM | [6] 7.57 µM | [7] 9.52 µM | [9] 8.8 µM
inactive: [10] | [1] | [2]

NC(=O)N1C(=O)C(C(=O)c2cc(Cl)cs2)c2cc(F)c(Cl)cc21 (centres undefined)
inactive: [10] | [1] | [3] | [4] | [7] | [9]
active: [6] 5.16 µM
